PubChem BioAssay (EPA / NIEHS)
Calls of active or inactive are those of the source. Rule for the calls: active = hit-call score of the fitted dose curve at least 0.9, where 1 is the maximum; inactive = score below 0.9.

Assay: ATG_M_61_CIS: Attagene CIS-FACTORIAL HepG2 Assay for M61 Transcription Factor (Internal Marker) (AID 2282937)
Settings: HepG2 Attagene CIS-FACTORIAL M61 internal marker reporter; actives raise or lower the signal
Protocol: ATG_CIS is a cell-based, multiplexed-readout assay that uses HepG2, a human liver cell line, with measurements taken at 24 hours after chemical dosing in a 24-well plate.ATG_M_61_CIS is one of 52 assay component(s) measured or calculated from the ATG_CIS assay. It is designed to make measurements of mRNA induction, a form of inducible reporter, as detected with fluorescence intensity signals by Reverse transcription polymerase chain reaction (RT-PCR) and Capillary electrophoresis technology.Data from the assay component ATG_M_61_CIS was analyzed into 1 assay endpoint. This assay endpoint, ATG_M_61_CIS, was analyzed with bidirectional fitting relative to DMSO as the negative control and baseline of activity. Using a type of inducible reporter, measures of mRNA for gain or loss-of-signal activity can be used to understand the background control at the transcription factor-level as they relate to the gene . Furthermore, this assay endpoint can be referred to as a secondary readout, because this assay has produced multiple assay endpoints where this one serves a background control function. To generalize the intended target to other relatable targets, this assay endpoint is annotated to the background measurement intended target family, where the subfamily is internal marker.
Human liver HepG2 cells are transiently transfected with multiple reporter transcription units (MRTUs) in 6-well plates using FuGene 6 reagent (Roche; 3 ml FuGene/1 mg DNA). The MRTU constructs are regulated by a cis-regulating element (promoter). […] A major difference between the CIS and TRANS system is that in CIS activities of endogenous TFs are measured, whereas the TRANS assay evaluates changes in activities of exogenous, chimeric NR-Gal4 proteins. […] At the end of 24 hour incubation, total RNA was isolated using TriZol reagent (Invitrogen). The isolated RNA is then reverse-transcribed using oligo(dT) primer and Mo-MLV reverse transcriptase (Invitrogen) with DNAse I (Ambion) treatment for 30 min. The one-tenth of the produced cDNA was amplified by PCR using Taq DNA polymerase (Invitrogen) and two reporter sequence-specific primers. The PCR products were fluorescently labeled by primer extension with 6-arboxyfluorescein (6-FAM) 5'-labeled reporter sequence-specific primer (2 min at 95 C, 20 s at 68 C and 10 min at 72 C) and these products were digested with 5U of HpaI (New England Biolabs) for 2h at 37 C. The fragments were purified using Qiaquick PCR columns (Qiagen), analyzed on an ABI 3130xL genetic analyzer (Applied Biosystems) with peak positions identified by using a set of X-rhodamine (ROX)-labeled MapMarker1000 molecular weight standards (BioVentures). The raw capillary electrophoresis data was processed using Attagraph software (Attagene).
With `C=C(C)C1CC=C(C)C(OC(C)=O)C1` (stereo not given) the outcome was “inactive”. In the case of `CC(=O)OCC=C(C)C`, the outcome is reported as “inactive”. In the case of `O=C1CCCCCCCCCCCN1`, the outcome is reported as “inactive”. For `O=C1c2ccccc2C(=O)c2cc(S(=O)(=O)O)ccc21`, the outcome was “inactive”. In the case of `C=CC(=O)OCCCCCCCCCC`, the outcome is reported as “inactive”. For `CC1(C)CCC[C@]2(C)[C@H]3CC(=O)O[C@]3(C)CC[C@@H]12`, the outcome was “inactive”. For `CCCCCC[C@@H](O)C/C=C\CCCCCCCC(=O)OCC(O)CO` (stereo not given in full), the outcome was “inactive”. In the case of `COC(OC)(C(=O)c1ccccc1)c1ccccc1`, the outcome is reported as “inactive”. With `c1ccc2sc(SSN3CCOCC3)nc2c1` the outcome was “inactive”. In the case of `O=C(Nc1ccccc1)c1cc(Cl)ccc1O`, the outcome is reported as “inactive”. For `COc1ccc(-c2coc3cc(O)cc(O)c3c2=O)cc1`, the outcome was “inactive”. In the case of `O=S(=O)(O)c1ccc(Nc2nc(Nc3ccc(C=Cc4ccc(Nc5nc(Nc6ccc(S(=O)(=O)O)cc6)nc(N(CCO)CCO)n5)cc4S(=O)(=O)O)c(S(=O)(=O)O)c3)nc(N(CCO)CCO)n2)cc1`, the outcome is reported as “inactive”. With `CC1(C)[C@@H]2CC[C@@]1(C)C(=O)C2` the outcome was “inactive”. For `O=C(Cl)c1c(Cl)c(Cl)c(C(=O)Cl)c(Cl)c1Cl`, the outcome was “inactive”. For `CC(=O)OCc1ccccc1`, the outcome was “inactive”. With `CCCCCCCCCCCCCc1ccccc1` the outcome was “inactive”. In the case of `C=CC(=O)O[C@H]1C[C@@H]2CC[C@@]1(C)C2(C)C`, the outcome is reported as “inactive”. With `C1CNCCN1` the outcome was “inactive”. In the case of `CC(C)C(=O)OCCOc1ccccc1`, the outcome is reported as “inactive”. For `OCCCc1ccccc1`, the outcome was “inactive”. In the case of `CC1OC(=O)C(C)OC1=O` (stereo not given), the outcome is reported as “inactive”. In the case of `CCCSSCCC`, the outcome is reported as “inactive”. In the case of `Cc1ccc([N+](=O)[O-])cc1N`, the outcome is reported as “inactive”. With `CCNc1nc(NC(C)(C)C)nc(OC)n1` the outcome was “inactive”. For `O=c1c(O)c(-c2ccc(O)cc2O)oc2cc(O)cc(O)c12`, the outcome was “inactive”. With `Cc1cc(C)n(CO)n1` the outcome was “inactive”. For `CC(=O)OC1CCCCC1C(C)(C)C` (stereo not given), the outcome was “inactive”. For `CCC1COC(=O)O1` (stereo not given), the outcome was “inactive”. In the case of `CCCCOCCOC(=O)COc1ccc(Cl)cc1Cl`, the outcome is reported as “inactive”. For `COC(=O)CC(C)CCC=C(C)C` (stereo not given), the outcome was “inactive”. With `N=C1C=CC(=C(c2ccc(N)cc2)c2ccc(N)cc2)C=C1` the outcome was “inactive”. For `CCOC(=O)CC(=O)c1ccccc1`, the outcome was “inactive”. With `Nc1cccc(N)n1` the outcome was “inactive”. With `CC(CC(C)C)=NO` the outcome was “inactive”. In the case of `O=C(O)C(F)(F)C(F)(F)C(F)(F)C(F)(F)C(=O)O`, the outcome is reported as “inactive”. With `C=C(C)C1CC=C(C)CC1` (stereo not given) the outcome was “inactive”. In the case of `C=CCCCCCCCCOC(C)=O`, the outcome is reported as “inactive”. For `CCCCCCCCCCCC(C)=O`, the outcome was “inactive”. In the case of `CCOC(=O)C1=NN(c2ccc(Cl)cc2Cl)C(C)(C(=O)OCC)C1` (stereo not given), the outcome is reported as “inactive”. For `CCOC(=O)[C@H](O)[C@@H](O)C(=O)OCC`, the outcome was “inactive”.
